Assay results from PubChem BioAssay AID504832 (National Center for Advancing Translational Sciences (NCATS), 2011).
The whole screen tested about 310,000 compounds, of which about 18,000 (5.8%) were called active. Another 22% or so got no clear call; they are omitted. Calls come from the whole dose curve; as a rule, active = well fitted inhibition curve with a large enough effect; inconclusive = small, poorly fitted or top-dose-only effect, or another doubt; inactive = no such curve, though single readings can be large or run the other way. Shown is part of a subset that was picked to be rich in actives. A call without a number means that no potency is given here.

Assay: Primary qHTS for delayed death inhibitors of the malarial parasite plastid, 48 hour incubation
Conditions: P. falciparum luciferase growth in erythrocytes; series mostly up to 28.7 µM
In short: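 Cell-based growth assay: transgenic P. falciparum expressing firefly luciferase, cultured in red cells within RPMI 1640 containing 0.5% w/v Albumax, 24 mM bicarbonate and gentamycin. A drop in luciferase activity indicates inhibition.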
Potency is the fitted concentration of half-maximal effect.

Question: For `Cc1nn(-c2ccccc2)c(C)c1NC(=O)COc1ccc(Cl)cc1Cl`, which Potency is on record?
Answer: Its Potency is “inactive”.

Question: For `CC(C)(C)NC(=O)Cn1cnc([N+](=O)[O-])n1`, which Potency is on record?
Answer: The Potency was “inactive”.

Question: Which Potency does the source give for `C#CCOCCOCCOCCNc1nc(N2CCN(C(=O)CCCCCCCCCCNC(=O)[C@H]([C@@H](C)CC)n3cc(CCCCN=C(N)N)nn3)CC2)nc(N2CCN(C(=O)CCCCCCCCCCNC(=O)[C@H](CO)n3cc(CCCSC)nn3)CC2)n1` here?
Answer: Its Potency is 0.329 µM (active).

Question: For `CCNS(=O)(=O)c1ccc(CCC(=O)N2CCN(c3cc(Cl)ccc3C)CC2)cc1`, which Potency is on record?
Answer: Its Potency is “inactive”.

Question: For `CC(=O)N1CCN(CC(=O)Nc2ccc(C)c(F)c2)CC1`, which activity change, negative = inhibition is on record?
Answer: Its activity change, negative = inhibition is -12.4% [at 0.00184 µM] (inactive).

Question: Which Potency does the source give for `CCOC(=O)c1cnc2ccc(F)cc2c1Nc1ccc2c(c1)OCCO2` here?
Answer: Its Potency is 9.28 µM (active).

Question: For `OCC1(Cc2ccccc2)CCN(Cc2cc3ccccc3o2)CC1`, which Potency is on record?
Answer: Its Potency is “inactive”.

Question: For `CCc1nc2ccc(C(=O)N3CCN(c4cccc(Cl)c4)CC3)cc2nc1CC`, which Potency is on record?
Answer: The Potency was “inactive”.

Question: For `Cc1cc(NC(=O)COc2ccc(Cl)cc2Cl)n(CCC#N)n1`, which Potency is on record?
Answer: The Potency was “inactive”.

Question: For `CCC1CCC2(CC1)NC(=O)N(CC(=O)Nc1ccc(OC)cc1)C2=O` (configuration not stated), which Potency is on record?
Answer: The Potency was “inactive”.

Question: Which Potency does the source give for `O=C(Nc1cccc(-c2nc3ccccc3[nH]2)c1)c1ccc(C(=O)Nc2cccc(-c3nc4ccccc4[nH]3)c2)cc1` here?
Answer: The Potency was 0.37 µM (active).

Question: For `O=C(NC(=O)c1ccccc1)Nc1ccccc1O`, which activity change, negative = inhibition is on record?
Answer: Its activity change, negative = inhibition is -2.78% [at 0.00184 µM] (inactive).

Question: Which Potency does the source give for `Cc1ccc(-n2c(-c3ccc(Cl)cc3)n[nH]c2=S)cc1` here?
Answer: The Potency was “inactive”.

Question: With `O=C(Nc1cccc(OC(=O)N2CCCCC2)c1)N1CCOCC1` as the molecule, how does the Potency read?
Answer: The Potency was 10.4 µM (active).

Question: Which Potency does the source give for `CCCn1c(N)c(C(=O)CSc2nnc(-c3cccnc3)n2-c2ccc(C)cc2C)c(=O)[nH]c1=O` here?
Answer: Its Potency is 9.28 µM (active).

Question: With `O=C(NCc1ccncc1)c1ccc(NS(=O)(=O)c2cccc([N+](=O)[O-])c2)cc1` as the molecule, how does the Potency read?
Answer: The Potency was “inactive”.

Question: With `O=C(Nc1ncccc1O)c1ccc(C(=O)c2ccccc2)cc1` as the molecule, how does the Potency read?
Answer: Its Potency is 0.738 µM (active).

Question: For `O=C(C1CC1)N1N=C(c2ccc(Br)cc2)CC1(O)C(F)(F)F` (configuration not stated), which activity change, negative = inhibition is on record?
Answer: The activity change, negative = inhibition was -12.6% [at 0.00184 µM] (inactive).

Question: Which Potency does the source give for `COc1cc(NC(=O)CSc2ccc(-c3cccnc3)nn2)cc(OC)c1` here?
Answer: The Potency was “inactive”.

Question: Which Potency does the source give for `CCCCOC(=O)Cn1c(=N)n(CCN(CC)CC)c2ccccc21` here?
Answer: The Potency was “inactive”.

Question: Which Potency does the source give for `CCOC(=O)c1cccc(NC(=O)C2CCN(c3ncnc4c3nc3n4CCCCC3)CC2)c1` here?
Answer: Its Potency is “inactive”.

Question: Which Potency does the source give for `Cc1ccnc(NC(=O)CNC(=O)c2ccccc2)c1` here?
Answer: Its Potency is “inactive”.

Question: Which Potency does the source give for `CCc1noc(C)c1C(=O)Nc1nc2ccc(OC)cc2s1` here?
Answer: The Potency was “inactive”.

Question: Which Potency does the source give for `O=C1c2ccccc2S(=O)(=O)N1Cc1c(F)cccc1Cl` here?
Answer: The Potency was “inactive”.

Question: Which Potency does the source give for `CCOCCCNc1c(CC)c(C)c(C#N)c2nc3ccccc3n12` here?
Answer: The Potency was 3.29 µM (active).

Question: For `O=C(CCNC(=O)c1ccc([N+](=O)[O-])cc1)NC1CCCCC1`, which Potency is on record?
Answer: The Potency was “inactive”.

Question: With `Cc1ccccc1CSCCNC(=O)c1ccc(N(C)S(=O)(=O)c2ccccc2)cc1` as the molecule, how does the Potency read?
Answer: Its Potency is “inactive”.

Question: With `CS(=O)(=O)N(CC(=O)N1CCCCCC1)c1cccc(Cl)c1Cl` as the molecule, how does the Potency read?
Answer: The Potency was “inactive”.

Question: With `CCN(C(=O)COC(=O)c1sccc1C)c1c(N)n(Cc2ccccc2)c(=O)[nH]c1=O` as the molecule, how does the Potency read?
Answer: Its Potency is “inactive”.

Question: For `O=C(CN1CCN(C(=O)c2ccco2)CC1)Nc1ccc(Cl)c(C(F)(F)F)c1`, which Potency is on record?
Answer: The Potency was “inactive”.

Question: Which Potency does the source give for `CC1CCCN(S(=O)(=O)c2ccc(N(C(=O)c3cnccn3)C(C(=O)NC3CCCCC3)c3cccs3)cc2)C1` (configuration not stated) here?
Answer: The Potency was 11.7 µM (active).

Question: Which Potency does the source give for `O=C(CN(CC1CCCO1)C(=O)CNS(=O)(=O)c1ccc(Cl)cc1)NCc1ccccc1` (configuration not stated) here?
Answer: The Potency was “inactive”.

Question: With `O=C(NCCCn1ccnc1)c1cc(Br)c(Br)s1` as the molecule, how does the Potency read?
Answer: Its Potency is “inactive”.

Question: For `CCc1ccc(-c2nn(-c3ccccc3C)cc2C(=O)N2CCN(C3CCS(=O)(=O)C3)CC2)cc1` (configuration not stated), which Potency is on record?
Answer: The Potency was “inactive”.

Question: Which Potency does the source give for `COc1ccc(S(=O)(=O)Nc2ccccc2C(=O)N2CCCC2)cc1C` here?
Answer: Its Potency is “inactive”.

Question: Which Potency does the source give for `Cc1ccc(Cl)c(OCC(=O)N2CCc3ccccc3C2)c1` here?
Answer: The Potency was “inactive”.

Question: With `COC(=O)C1=C(c2ccc(-c3ccccc3)c(F)c2)C[C@@H]2CC[C@H]1N2C(=O)NCc1ccc(F)cc1` as the molecule, how does the Potency read?
Answer: The Potency was 13.1 µM (active).

Question: Which Potency does the source give for `CCN1CCN(C(c2cccnc2)c2cc(Cl)c3cccnc3c2O)CC1` (configuration not stated) here?
Answer: The Potency was 4.15 µM (active).

Question: Which Potency does the source give for `NS(=O)(=O)c1cccc(NC(=O)CC23CC4CC(CC(Br)(C4)C2)C3)c1` here?
Answer: Its Potency is “inactive”.

Question: Which Potency does the source give for `COc1ccc([N+](=O)[O-])cc1NCC(=O)c1ccc(C)cc1` here?
Answer: Its Potency is “inactive”.

Question: Which Potency does the source give for `COc1ccc2oc(C(=O)OCC(=O)N(CC(C)C)c3c(N)n(Cc4ccccc4)c(=O)[nH]c3=O)c(C)c2c1` here?
Answer: The Potency was “inactive”.

Question: For `O=C(CCNC(=O)c1ccc(Br)cc1)Nc1cccc(S(=O)(=O)N2CCCCC2)c1`, which Potency is on record?
Answer: The Potency was “inactive”.

Question: Which Potency does the source give for `Cc1nc2nc(SCC(=O)Nc3cccc(F)c3)[nH]c2cc1Br` here?
Answer: Its Potency is “inactive”.

Question: Which Potency does the source give for `CCn1cc(/C=C(\NC(=O)c2ccc(C)cc2)C(=O)NCCN2CCOCC2)c2ccccc21` here?
Answer: The Potency was “inactive”.

Question: For `CCNC(=O)c1ccc(OCC(=O)Nc2ccc(F)cc2)c(OC)c1`, which Potency is on record?
Answer: The Potency was “inactive”.

Question: With `N#Cc1cccc(NC(=O)CN2CCCCCC2)c1` as the molecule, how does the Potency read?
Answer: Its Potency is “inactive”.

Question: For `Cc1ccc2nc(-c3ccc(NC(=O)c4cccnc4)cc3)oc2c1`, which Potency is on record?
Answer: The Potency was 9.28 µM (active).

Question: Which Potency does the source give for `COc1cc(OC)cc(C(=O)NCC(=O)N2CCCCCCC2)c1` here?
Answer: Its Potency is “inactive”.

Question: With `Clc1ccc(C2[C@H]3CN(CC4CCCCC4)[C@H](c4ccccc4)C34CC2(c2cccnc2)C4)cn1` (some centres not stated) as the molecule, how does the Potency read?
Answer: Its Potency is 3.7 µM (active).

Question: With `COC(=O)c1cn(C(=O)c2ccc(Cl)cc2)c2ccccc12` as the molecule, how does the Potency read?
Answer: The Potency was “inactive”.

Question: For `COc1ccc(/C=C2\SC(=O)N(CCC(=O)NC3CCS(=O)(=O)C3)C2=O)cc1` (configuration not stated), which Potency is on record?
Answer: The Potency was “inactive”.

Question: For `CCOc1cc2c(cc1OCC)C(C(=O)O)C(c1ccc(OC)c(O)c1)N(C)C2=O` (configuration not stated), which Potency is on record?
Answer: Its Potency is “inactive”.

Question: With `Cc1ccc(C(=O)Nc2ccn(C)n2)cc1` as the molecule, how does the Potency read?
Answer: Its Potency is “inactive”.

Question: Which Potency does the source give for `Cc1ccccc1N1CC(C(=O)Nc2ccc3c(c2)OCO3)CC1=O` (configuration not stated) here?
Answer: The Potency was “inactive”.

Question: With `COc1ccc(CN2CCN(C(=O)c3cc(C4CC4)nn3-c3ccccc3)CC2)cc1F` as the molecule, how does the Potency read?
Answer: The Potency was 8.28 µM (active).

Question: Which Potency does the source give for `COc1cc(C2/C(=C(\O)c3ccc4c(c3)CC(C)O4)C(=O)C(=O)N2c2nnc(C)s2)cc(OC)c1OC` (configuration not stated) here?
Answer: The Potency was “inactive”.

Question: For `COc1ccccc1/C=N/N1CCN(Cc2ccccc2Cl)CC1`, which Potency is on record?
Answer: The Potency was “inactive”.
